We go through twelve molecules from ChEMBL document CHEMBL3433997, “St. Jude Leishmania screening dataset” (2016).

Solute carrier family 2, facilitated glucose transporter member 1 (Homo sapiens), sequence (P11166 whole entry): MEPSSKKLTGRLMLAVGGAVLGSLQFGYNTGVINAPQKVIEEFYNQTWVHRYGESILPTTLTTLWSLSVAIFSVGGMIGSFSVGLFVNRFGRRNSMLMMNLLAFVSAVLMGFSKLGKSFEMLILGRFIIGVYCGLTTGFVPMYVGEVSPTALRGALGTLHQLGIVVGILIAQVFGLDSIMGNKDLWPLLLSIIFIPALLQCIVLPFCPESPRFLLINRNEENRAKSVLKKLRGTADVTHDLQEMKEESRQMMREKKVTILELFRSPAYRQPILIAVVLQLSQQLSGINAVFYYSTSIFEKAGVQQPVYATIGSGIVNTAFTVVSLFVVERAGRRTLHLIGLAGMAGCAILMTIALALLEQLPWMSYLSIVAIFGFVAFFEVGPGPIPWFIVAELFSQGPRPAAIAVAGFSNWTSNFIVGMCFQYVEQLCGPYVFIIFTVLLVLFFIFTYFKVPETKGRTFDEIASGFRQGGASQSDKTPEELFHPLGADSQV

The assay addresses Solute carrier family 2, facilitated glucose transporter member 1 (Homo sapiens) (UniProt P11166). As to the kind of experiment: ST_JUDE_LEISH: Cytotoxicity at 2uM final concentration against transgenic Leishmania Mexicana promastigotes LmGLUT1 that are glucose transport deficient and complemented with the human glucose transporter GLUT1. Activity is measured by DNA content using SYBR green in vitro. Format: functional.
As usually defined, the inhibition is the drop in the measured response relative to a control, in per cent. `Fc1ccc2[nH]c3c(NCCCN4CCOCC4)ncnc3c2c1`: the inhibition was found to be 1.79%.
Turning to `CCS(=O)(=O)c1ccc(-c2cnc3[nH]cc(-c4ccc(N)cc4)c3c2)cc1`, the inhibition stood at 16.2%.
Turning to `O=C(C=Cc1ccc(Cl)c(Cl)c1)NCCCCCN1CCC(CCCNS(=O)(=O)c2ccc(Br)cc2)CC1`, the inhibition worked out at 3.69%.
Consider `O=C(Nc1ccc(F)cc1)c1cnc(N2CCN(c3ccncc3)CC2)c(Cl)c1`, for which the inhibition was determined as 16%.
Take `COc1ccc(CNCc2ccccc2)cc1-c1ccc(S(=O)(=O)NCCN2CCCC2)c(C)c1`: the inhibition amounted to 3.15%.
Regarding `O=C(CCc1c[nH]cn1)Nc1cccc(-c2ccc(-c3nc4ccccc4[nH]3)cc2)c1`, the inhibition amounted to 6.89%.
`CN(C)CCCN1CCN(C(=O)c2cccc(-c3noc(C(F)(F)F)n3)c2)CC1`: the inhibition was found to be 2.61%.
As to `COc1cccc(CNC(=O)c2cc(CNCc3ccccc3)ccc2-c2cccc(CNCc3ccc(-c4ccccc4)cc3)c2)c1`, the inhibition amounted to 3.83%.
`COc1cc(Cc2cnc(N)nc2N)c2c(c1OC)OC(C)C=C2` (configuration not stated): the inhibition is 1.59%.
The result for `CCN(CC)CCCSc1ccc(-c2ccc(SCCCN(CC)CC)cc2)cc1` reads 88.5%; that for `N=C(N)CCN(Cc1ccccc1)c1ccc(Cl)cc1`, -1.51%.
Turning to `CC(C)(C)OC(=O)NCCc1cccc(-c2c[nH]c3ncc(-c4cccc(NS(C)(=O)=O)c4)cc23)c1`, the inhibition was -0.22%.
